# Assay results published in the OligoGym collection.
# Molecular target: FPGS
# Test: pooled miR-30 sensor sort-seq; sequence = guide strand
# Conditions: shRNA
# Note: reference of the scale not given here.
row,Sequence,sensor-assay potency score (higher = more potent)
1,TCACTGTGAAGTTCTGTTGGTC,0.188
2,TTGGTGAAGAGCTCAGGACTGA,-0.348
3,TATAGAGGACATGAGATCTGCT,0.932
4,TTCAGGTTGGAGCACAGTGAAG,-1.98
5,TTCTGTTGGTCTGCGTTGCCTG,-0.416
6,TTCCGTGAAGGCACAGGTGGAG,0.0376
7,TTCTCTTGGAGGAAGACGTGGA,0.047
8,TAGCATTGAAGAGCAAGACTCG,-0.404
9,ATTGATGCGGATCCGCTCCCGA,-1.01
10,TCGGAGGATACATTCCGTGAAG,-1.5
11,TCCTTGGTCTCCTCCAGCCGGT,-1.92
12,TTCACCTGCTCCAGGTAGCCGG,-1.54
13,TTGCCTGTGGATGACACCTCTG,-0.989
14,TTGATGCGGATCCGCTCCCGAA,-1.62
15,TGAAGAGCAAGACTCGAACCTC,-0.155
16,TGAAGTTCTGTTGGTCTGCGTT,-0.752
17,TCTGTTGGTCTGCGTTGCCTGT,-0.767
18,TTCCTGATGATGTTGGTGCAGT,-0.727
19,TAGAGGACATGAGATCTGCTGG,-0.333
20,TGCCTGTGGATGACACCTCTGT,-0.547
21,ATACATTCCGTGAAGGCACAGG,0.476
22,TCTTCGTCCAGGTGGTTCCAGT,-0.895
23,TGTCTGAGGGTCACCCCGCTGG,-0.513

# Molecular target: FPGT-TNNI3K
# Test: as above
# Conditions: shRNA
row,Sequence,sensor-assay potency score (higher = more potent)
1,TTCTTTTTCCTTGATCTGCAGG,-0.729
2,TTACATTTACATCAGCACCAAA,-1.01
3,TTTTATTTCTGCATCGTCCTTT,0.923
4,TTTATTTCTGCATCGTCCTTTA,-0.351
5,TTAATTTAGACTGCAAATCAAG,-1.11
6,TATCTTGAGCATTCACATCTGC,0.666
7,TTGAGCATTCACATCTGCTTTG,-0.576
8,TTGACTAGGTCAATGCTCTTGC,0.745
9,TTTGACTAGGTCAATGCTCTTG,-0.0852
10,TAACATATGATTCACTGACTTT,-0.697

# Molecular target: FRMD4B
# Test: as above
# Conditions: shRNA
row,Sequence,sensor-assay potency score (higher = more potent)
1,TTGAAGTAGAAACATTCTGTTT,-1.02
2,TTTCTTTGCAGCTTCCACCAGC,-0.481
3,TAAACTGCCATTACTTGCCATG,-1.04
4,TAGACATTGCCATAGCAGCTGG,-0.855
5,TATTAGAAAATTACTCTCCAGT,0.00309
6,TTGTCATCTAATTTGAACGCAG,-0.725
7,TTGAAACTGAAATCCTTCGTGG,0.853
